# Source: PubChem BioAssay
# Sampled rows, rich in hits. Any-hit rate of the full collection: about 14%.
# USP28 inh: blocks human USP28 ubiquitin-rhodamine cleavage. Q96RU2. purified USP28, Ub-rhodamine cleavage fluorescence, 30 min. inhibition, % at 25 µM. actives 3% (n = 47,000)
# USP8 block: human USP8 deubiquitinase inhibition | purified USP8, Ub-rhodamine cleavage fluorescence, 30 min | inhibition, % at 20 µM | actives 4.2% (n = 47,000) | AID 1645853
# USP30 inh: inhibitors of human USP30 deubiquitinase. AID 1645860. Q70CQ3. actives 5.3% (n = 47,000). purified USP30, Ub-rhodamine cleavage fluorescence. inhibition, % at 25 µM
# Target sequence (Q70CQ3 whole entry, looked up): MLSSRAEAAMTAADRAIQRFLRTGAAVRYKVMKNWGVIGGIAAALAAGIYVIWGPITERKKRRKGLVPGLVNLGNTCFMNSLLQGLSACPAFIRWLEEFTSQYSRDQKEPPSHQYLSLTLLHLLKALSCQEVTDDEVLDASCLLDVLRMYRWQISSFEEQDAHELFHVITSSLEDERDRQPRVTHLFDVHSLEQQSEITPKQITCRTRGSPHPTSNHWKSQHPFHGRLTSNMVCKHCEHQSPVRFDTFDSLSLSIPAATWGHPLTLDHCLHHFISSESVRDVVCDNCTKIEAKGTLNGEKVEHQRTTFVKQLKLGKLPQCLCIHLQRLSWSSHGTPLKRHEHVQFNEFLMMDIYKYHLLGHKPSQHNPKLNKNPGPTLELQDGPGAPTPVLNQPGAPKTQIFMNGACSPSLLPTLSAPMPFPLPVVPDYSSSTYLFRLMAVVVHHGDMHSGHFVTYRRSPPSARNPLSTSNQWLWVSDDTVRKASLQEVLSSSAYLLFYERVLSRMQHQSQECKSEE
# USP17 block: blocks human USP17 ubiquitin-rhodamine cleavage; purified USP17, Ub-rhodamine cleavage fluorescence, 3 h; inhibition, % at 50 µM; actives 6.5% (n = 47,000); AID 1645855
# An asterisk follows results filed as active; i = inactive; . = not tested or not shown. Rule as the data show it: active = inhibition above about 30%; inactive = the rest.
SMILES,USP28 inh,USP8 block,USP30 inh,USP17 block
Cc1occ2c1C(=O)c1c(O)ccc(O)c1C2,89.2*,83.6*,57.5*,94.8*
C=C1CCC[C@]2(C)C[C@H]3OC(=O)C(CN4CCCCC4CC)[C@H]3CC12 (stereo not given in full),-0.9,-3.9,40.0*,-1.1
COc1noc(C2CCN(S(=O)(=O)c3cccc(C)c3)CC2)c1C,8.1,16.5,28.5,29.9
COc1cccc(C2CC(c3ccccc3)=NC3(CCN(C)CC3)N2)c1O (stereo not given),-6.6,19.5,-15.9,-2.7
CCn1c(CNc2ccc(C)cc2)nnc1SCC(=O)Nc1ccccc1F,28.4,1.2,15.9,-8.0
Clc1cc(-c2nc(-c3cccc(-c4ccn[nH]4)c3)no2)ccn1,1.0,0.8,5.3,40.9*
CC1=C(C(=O)N2CCCCC2)C(c2cccs2)n2c(nc3ccccc32)N1 (stereo not given),-24.2,-4.5,-85.4,-19.3
O=C(Nc1cnc2ccccc2c1)Nc1ccccc1Cl,.,3.5,.,55.0*
COc1ccc(C(C(=O)NCc2ccccc2)N(C(=O)CCN2CCc3ccccc32)c2ccc3c(c2)OCO3)cc1 (stereo not given),-27.1,22.9,-91.2,-10.2
CN1C(=O)c2ccccc2C(C(=O)Nc2nc3ccccc3s2)C1c1cccs1 (stereo not given),-8.5,-25.3,-15.1,37.2*
COc1cccc(NC(=O)C2CCC(CNS(=O)(=O)c3ccc4c(c3)C(C)(C)C(=O)N4C)CC2)c1 (stereo not given),75.8*,-8.4,0.2,0.4
COc1ccc(NC(=O)CC(C)CC(=O)Nc2ccc(C(C)C)cc2)c(OC)c1 (stereo not given),1.6,7.9,20.3,45.8*
COC(=O)c1ccc(NC(=O)c2cccc3c2SCCC3=O)cc1,12.6,8.2,4.0,36.2*
COC(=O)c1ccc2c(=O)n(-c3ccc(Cl)cc3)c(N3CCC(C(N)=O)CC3)nc2c1,-5.9,-2.9,10.9,-6.2
CNc1nc2c(c(=O)n1C)CCN(C(=O)Nc1ccc(C(C)(C)C)cc1)C2,-6.5,-41.1,-9.5,-14.7
Cc1ccc2oc(SCC(=O)Nc3ccc4c(c3)OCCO4)nc2n1,11.0,-7.7,13.3,20.8
COCCCNc1ccc(-c2ccc(C)c(S(=O)(=O)N3CCCCC3)c2)nn1,-7.4,-7.8,-6.0,-0.1
CCC(C)(C)C1CCC2(CC1)N=C(N)Nc1nc3ccccc3n12 (stereo not given),28.8,4.4,69.3*,10.8
Cc1noc(-c2cc(=O)n(CC(=O)NC3CCCC3)c3ccccc23)n1,7.4,34.8*,-36.6,10.9
COc1ccc(C(=O)Nc2cc(F)c3[nH]c(=O)ccc3c2)cc1,28.9,-3.4,35.0*,38.8*
COc1ccc(-c2noc(-c3cn(Cc4ccc(N)cc4)cn3)n2)cc1OC,6.7,-3.1,-13.4,-0.1
COc1cccc(CN2C[C@H]3CCN(Cc4cccnc4)CC[C@H]3S2(=O)=O)c1,4.0,-13.6,13.4,-5.2
O=C1OC(C(=O)N2CCN(S(=O)(=O)c3ccc(F)cc3)CC2)Cc2ccccc21 (stereo not given),0.0,-56.0,-28.9,0.1
CN(C)C(=O)N1CCC(c2nc3ccc(-c4cccc(F)c4)cn3n2)CC1,0.7,-31.7,0.1,-124.8
CCCCC(=O)Nc1cc(=O)[nH]c2nc(Cc3ccccc3)nn12,-3.0,1.0,-0.3,4.9
SMILES,USP28 inh,USP8 block,USP30 inh,USP17 block
Cc1cc(NC(=O)c2[nH]nc3c2CCc2ccccc2-3)no1,12.2,23.7,-30.5,64.4*
COc1ccc(CCN2C[C@H]3CCN(Cc4cccnc4)CC[C@H]3S2(=O)=O)cc1,-2.5,-43.0,-4.9,-5.9
CC1=C(c2ccc(C)c(C)c2)S(=O)(=O)NC1=NCC(=O)Nc1ccc(F)cc1F,6.4,9.3,3.1,48.4*
O=C(Nc1cccc(N2CCCC2=O)c1)c1cccc2cccnc12,-0.5,1.9,12.3,55.6*
Cc1cccc(-c2nnn3c2nc(NCC2CCCO2)c2ccccc23)c1 (stereo not given),3.0,67.1*,65.5*,58.3*
CCCCOc1ccc(-c2nc(SCC(=O)Nc3cccc(OC)c3)c3c4c(sc3n2)COC(C)(C)C4)cc1,7.1,12.2,13.5,11.5
CCN(CC)CCn1c(NC(=O)c2ccc(S(=O)(=O)N3CCOCC3)cc2)nc2ccccc21,0.4,69.9*,3.0,7.7
CCn1cc2c(n1)c(=O)n(Cc1ccccc1)c(=O)n2CC(=O)Nc1ccc(C)cc1C,16.1,92.9*,33.4*,36.2*
O=C(NC1CCCCC1)c1c2c(nc3ccccc13)-c1ccccc1CC2,4.6,16.8,-1.6,-1.6
CCc1nnc(NC(=O)C2CCN(C(=O)c3cccc(F)c3)CC2)s1,0.1,-11.3,-1.7,-6.3
Cc1ccc(-c2nc(NC(=O)Nc3ccc(C(F)(F)F)cc3)sc2C)cc1Cl,-1.8,6.9,5.1,32.8*
CC1=C(c2ccc(F)cc2)S(=O)(=O)N=C1Nc1cc(C)cc(C)c1,5.9,3.2,19.1,8.7
O=C(CCn1c(=O)c2ccccc2n(CC(=O)Nc2ccc3c(c2)OCCO3)c1=O)NCCc1ccccc1,-2.0,5.9,3.8,48.5*
O=C(NCc1ccco1)c1nnn(Cc2ccccc2Cl)c1-n1cccc1,5.6,25.5,-115.1,33.1*
COc1ccc(CCNC(=O)c2cnc3sc4c(n3c2=O)CCCC4)cc1OC,40.3*,-79.9,0.0,-19.7
CCN1CCN(CCNC(=O)c2cc3n(n2)CCCN(Cc2ccc(C)cc2)C3=O)CC1,2.3,1.1,23.3,3.1
CCOc1cccc(C(=O)Nc2nc(-c3ccc(OCC)c(OC)c3)ns2)c1,4.3,-7.5,6.4,17.7
CC(=O)c1c(O)c2ccccc2n(C2CCCCC2)c1=O,-32.2,49.2*,-115.1,-47.0
CSc1nnc(-c2csc(-c3cccc(C(F)(F)F)c3)n2)n1C,78.1*,12.9,94.1*,68.0*
CCC(=O)N1CC(C(=O)Nc2ccc(F)cc2)C2(CCOCC2)C1 (stereo not given),-13.2,-5.1,-14.9,-6.9
O=C(CC1CCCC1)Nc1ccc(N2CCN(C3CCCC3)C2=O)nc1,8.4,24.3,14.3,-4.3
O=C(CSc1ncnc2c1nnn2Cc1ccc(F)cc1)N1CCOCC1,16.6,-2.2,11.5,1.1
CCCCNC(=O)CSc1nnc(-c2cc3ccccc3n2C)o1,23.1,12.3,72.4*,55.9*
Cc1nnc(NCCO)c2c1nnn2Cc1ccccc1Cl,9.8,1.9,0.4,-5.9
O=C(Nc1cccc(OC(=O)c2ccc(Cl)cc2)c1)c1ccc(Cl)cc1,4.3,18.0,-3.2,63.3*
O=C(O)c1cccc(Nc2c(-c3ccccc3O)nc3cnccn23)c1,0.1,9.2,-40.4,7.4
COc1ccc(-c2cc(C(F)F)n3ncc(C(=O)N(Cc4ccccc4)Cc4ccccc4)c3n2)cc1,-0.7,6.1,0.9,-4.9
CC(C)OCCCn1c(=O)c2ccccc2n2c(CCC(=O)NCCc3c[nH]c4ccccc34)nnc12,17.9,18.6,28.2,37.2*
